Among the data in PubChem BioAssay AID1529 (NMMLSC, 2009) are binding response (% of control) values, retold here.

Out of some 290,000 compounds screened, about 4,200 (1.4%) were called active.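 Rule for the calls: active = binding response more than 3 SD above or below the average of its plate-row segment, actives on both sides; inconclusive = wells at one plate position flagged as instrument error; inactive = the rest.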 Many of the other results were omitted from the sample, so actives are more common in it than they were.

Sequence of Mitogen-activated protein kinase kinase kinase 3 (Homo sapiens) (Q99759 whole entry, looked up): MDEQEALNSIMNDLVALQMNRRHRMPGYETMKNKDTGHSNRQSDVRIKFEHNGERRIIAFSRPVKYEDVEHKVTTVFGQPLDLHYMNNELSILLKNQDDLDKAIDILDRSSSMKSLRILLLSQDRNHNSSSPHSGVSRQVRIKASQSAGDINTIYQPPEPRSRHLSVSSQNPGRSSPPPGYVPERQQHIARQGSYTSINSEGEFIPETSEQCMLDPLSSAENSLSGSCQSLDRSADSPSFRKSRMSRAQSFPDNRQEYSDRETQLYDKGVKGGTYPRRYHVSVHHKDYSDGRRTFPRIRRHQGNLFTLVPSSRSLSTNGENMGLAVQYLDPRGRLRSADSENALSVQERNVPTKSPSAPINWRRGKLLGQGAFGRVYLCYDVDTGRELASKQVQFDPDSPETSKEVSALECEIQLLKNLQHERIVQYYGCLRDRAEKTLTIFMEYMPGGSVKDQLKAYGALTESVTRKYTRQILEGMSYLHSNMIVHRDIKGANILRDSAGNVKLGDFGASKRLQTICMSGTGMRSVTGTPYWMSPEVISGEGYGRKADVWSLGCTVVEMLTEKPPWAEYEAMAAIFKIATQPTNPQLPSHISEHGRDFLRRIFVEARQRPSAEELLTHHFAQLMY

This assay addresses Mitogen-activated protein kinase kinase kinase 3 (Homo sapiens) (UniProt Q99759). Briefly: compounds raising or lowering MEK5 association with MEKK3 PB1 – biochemical, wildtype MEKK3, multiplex bead flow cytometry, Alexa488-MEK5, primary screen (AID 1529).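 Note: Alexa488 bead fluorescence after subtracting the streptavidin-only scavenger bead signal.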 As to conditions: bead-based flow cytometry, Alexa488-MEK5 binding to MEKK3; at 10 µM; actives lie on both sides; 0 = blocked by unlabeled MEK5, 100 = vehicle. For orientation: Flow cytometry measures light scatter and fluorescence of single cells or particles in a stream.
As for `C#CCNC(=O)[C@H](Cc1ccc(C(=O)c2ccccc2)cc1)NC(=O)OC(C)(C)C`, the binding response (% of control) was 101% (inactive).

On to `CC1(C)C=Cc2c(ccc3c2OC[C@@H](c2ccc(O)cc2O)C3)O1`, for which the binding response (% of control) was 108% (inactive).

For the molecule `CCOC(=O)c1ccc(CS(=O)c2ccc(Cl)cc2)o1` (stereo not given), the binding response (% of control) is 100% (inactive).

For the molecule `C/C(=N\NC(=O)CNC(=O)C(c1ccccc1)c1ccccc1)c1ccc(C)cc1`, the binding response (% of control) is 130% (active).

`COc1ccc(Cl)cc1NC(=O)CCS(=O)(=O)c1cc2c(cc1C)NC(=O)CO2`: the binding response (% of control) is 104% (inactive).

Turning to `COC(C[C@H](O)CC(=O)[C@@H](C)OCc1ccccc1)OC`, the binding response (% of control) was 101% (inactive).

As to `Cc1nn(-c2ccccc2)c(NC(=O)c2cccs2)c(-c2ccc(Cl)cc2)c1=O`, the binding response (% of control) is 162% (active).

In the case of `COc1ccc(OCCC(=O)c2ccc(OC)cc2)cc1`, the binding response (% of control) was 102% (inactive).

For `OCC[C@H]1C[C@H](O)[C@@H](O)[C@]2(CCCCO2)O1`, the binding response (% of control) was 100% (inactive).

For `O=C1Nc2ccc(Br)cc2/C1=N/N=C/C1=C(N2CCOCC2)C(=C\c2ccccc2)/CC1`, the binding response (% of control) was 45% [inhibitor] (active).

With `CCC(=C/c1sc2ccc3ccccc3c2[n+]1C)/C=C1\Sc2ccc3ccccc3c2N1C`, the binding response (% of control) was 23% [inhibitor] (active).

Regarding `COc1ccc(-c2noc(CNC(=O)C(C)Oc3ccccc3)n2)cc1` (stereo not given), the binding response (% of control) was 99% (inactive).

For the molecule `Cc1cc(/C=C2/C(=N)N3C(=NC2=O)SN=C3S(C)(=O)=O)c(C)n1-c1ccccc1`, the binding response (% of control) is 96% (inactive).

Take `COc1ccc(N(C(=O)c2snc(C(N)=O)c2N)C(C(=O)NC2CCCC2)c2ccco2)cc1OC` (stereo not given): the binding response (% of control) is 101% (inactive).

In the case of `CC1=NN(C(=O)CCCc2ccccc2)C(O)(C(F)(F)F)C1` (stereo not given), the binding response (% of control) was 108% (inactive).

With `COc1ccccc1CN1CCCC(N2CCN(c3ccc(F)cc3)CC2)C1` (stereo not given), the binding response (% of control) was 104% (inactive).

Take `COc1ccc(CCN(C)C(=O)C23CC4CC(CC(Cl)(C4)C2)C3)cc1OC`: the binding response (% of control) is 102% (inactive).

As to `CCOC(=O)c1c(Cc2ccc(Cl)cc2)c[nH]c1C`, the binding response (% of control) is 136% (active).

For the molecule `COCCNC(=O)c1ccccc1NS(=O)(=O)c1ccc(C)c([N+](=O)[O-])c1`, the binding response (% of control) was 101% (inactive).

`Cc1ccc(CSc2nsc(C)c2C#N)cc1`: the binding response (% of control) was 103% (inactive).

Regarding `COc1cc(C2C(C(=O)Nc3ccc(F)cc3)=C(C)Nc3nc(CCCO)nn32)cc(OC)c1OC` (stereo not given), the binding response (% of control) was 104% (inactive).

Regarding `CN(CC(=O)Nc1ccc(F)cc1)C(=O)c1ccc(-c2ccc(Cl)cc2)o1`, the binding response (% of control) was 105% (inactive).

In the case of `CCOC(=O)CNC(=O)CSc1nnc(COc2ccc(Cl)cc2)n1CC`, the binding response (% of control) was 96% (inactive).

As for `CCCc1nnc(SCC(=O)N2C(C)CCCC2C)n1CC` (stereo not given), the binding response (% of control) was 145% (active).

For `COC(=O)c1cc(C(=O)OC)cc(N2C(=O)CC(N3CCN(c4ccccc4)CC3)C2=O)c1` (stereo not given), the binding response (% of control) is 103% (inactive).
